# In PubChem BioAssay (Tox21):
# A number with no mark means an inactive call. Active and inactive are the calls of the source. Calls come from the whole dose curve; as a rule, active = well fitted curve in the direction sought with a large enough effect in the repeat runs; inconclusive = weak or mixed curves; inactive = flat fitted curve, though single readings scatter.
# Experiment: qHTS assay to test for compound auto fluorescence at 460 nm (blue) in HEK293 cell free culture (AID 720681)
# Details: cell-free medium, autofluorescence 405/460 nm (blue); series mostly up to 46 µM; fluorescence, % of fluorescent control: at the top concentration
# Excerpt: U.S. Tox21 Program National Center for Advancing Translational Sciences [NCATS] NIH Chemical Genomics Center [NCGC] U.S. Environmental Protection Agency [EPA] National Institutes of Environmental Health Sciences [NIEHS] National Toxicology Program [NTP] U.S. Food and Drug Administration [FDA] Tox21 Assay Overview: Compound auto fluorescence often interferes with screening of the compound library against various biological targets and signaling pathways. Some of these compounds may have fluorophoric properties. Such properties may interfere with the assay outputs resulting in false positives and/or negatives. To decrease such complications and ensure the compound activities are relevant in terms of biological response, the Tox21 10K compound library was screened for auto fluorescence. From the fluorophores used as reporter signals in our screening assays, the auto fluorescence equivalencies of compounds against three fluorophores have been evaluated: Triamterene, Fluorescein and Rose Bengal sodium for blue, green and red fluorescence, respectively. The fluorescence intensities were measured using Excitation/Emission wavelengths at 405/460nm, 485/535nm and 540/590nm for blue, green and red labels, respectively. This assay includes the blue fluorescence data.
# Tox21 Assay Protocol Summary: 5 uL of culture medium (DMEM containing 10% FBS) per well was dispensed into black wall/clear bottom 1536-well plates using a Multidrop Combi Dispenser (ThermoFisher Scientific, Waltham, MA). After 23 nL compound or DMSO vehicle was transferred into assay plate by a pintool work station (Kalypsys, San Diego, CA), fluorescence intensities in the assay plates were measured by an Envision (PerkinElmer, Shelton, CT) plate reader using three labels for measuring blue, green and red fluorescence at […] 460, 535 and 590nm respectively.
# % is set by controls: 0 for no effect and ±100 for the full control effect.
Compound,"fluorescence, % of fluorescent control",outcome
CCCCOCCOCCOCCCC,0.0017% [at 91.3 µM],
COC(=O)c1ccc(C)cc1C1=NC(C)(C(C)C)C(=O)N1 (stereo not given),-0.0019% [at 91.3 µM],
O=c1cc(CO)occ1O,,inactive
CC(=O)OC/C=C(\C)CC/C=C(\C)CCC=C(C)C,0.18% [at 91.3 µM],
NC(=O)c1ccc([N+](=O)[O-])cc1,-0.15% [at 91.3 µM],
CC1=CC(C)C(C=O)CC1 (stereo not given),0.0279% [at 91.3 µM],
CC(C)(O)C#CC(C)(C)O,0.0782% [at 95.7 µM],
CC(=O)CC(C)(C)C1CCCCC1,-0.0084% [at 91.3 µM],
CCc1nccnc1CC,0.035% [at 18.6 µM],
c1cnc(N2CCN(Cc3ccc4c(c3)OCO4)CC2)nc1,-0.0464%,
CC(=O)N(CC(O)CO)c1c(I)c(C(=O)NCCO)c(I)c(C(=O)NCC(O)CO)c1I (stereo not given),-0.0253%,
O=C(O)CCCl,-0.0002% [at 95.7 µM],
C=C(C)C(=O)OCCCCCCCC(C)C,-0.113% [at 91.3 µM],
O=c1cc(-c2ccccc2)oc2ccccc12,,inactive
CN1C(=O)N(C)C(O)C1O (stereo not given),0.0048% [at 91.3 µM],
CCOC(C)(C)C,-0.04% [at 95.7 µM],
CC(C)CCCC(C)N (stereo not given),-0.037%,
CCN(CC)CCOCCOC(=O)C1(c2ccccc2)CCCC1,0.086%,
CC(=O)OCC(=O)[C@@]1(O)CCC2C3CCC4=CC(=O)CC[C@]4(C)C3[C@@H](O)C[C@@]21C (stereo not given in full),-0.0406%,
C/C=C(\C)C#N,-0.0457% [at 91.3 µM],

Compound,"fluorescence, % of fluorescent control",outcome
NS(=O)(=O)c1cc2c(cc1Cl)NC(C1CC3C=CC1C3)NS2(=O)=O (stereo not given),-0.144%,
CN(C)CCCNCCCN(C)C,-0.0275% [at 91.3 µM],
NC(=O)COCCN1CCN(C(c2ccccc2)c2ccc(Cl)cc2)CC1 (stereo not given),-0.156%,
CN1CCCC1,-0.0042% [at 91.3 µM],
CN1CCN(c2cc3c(cc2F)c(=O)c(C(=O)O)cn3-c2ccc(F)cc2)CC1,0.0639%,
COC(=O)CC(C)=O,-0.052% [at 91.3 µM],
CCOC(=O)CCC(C)=O,0.12% [at 91.3 µM],
CCn1nc(C(=O)O)c(=O)c2cc3c(cc21)OCO3,0.22% [at 18.6 µM],
O=C1CCCC(=O)C1,1.61% [at 91.3 µM],
NCCCNCCSP(=O)(O)O,0.04%,
O=C1CC2CC1C1CCCC21 (stereo not given),0.0347% [at 91.3 µM],
COC(=O)NN,-0.12% [at 95.7 µM],
CCOC(=O)c1c(C)n(C)c2ccc(O)cc12,0.021%,
N[C@@H](C(=O)N[C@@H]1C(=O)N2C(C(=O)O)=C(Cl)CS[C@H]12)c1ccccc1,4.75%,
CC1(C)CO[C@@H](CC(=O)O)CN1,0.0206%,
CCCCCSCCCCC,-0.095% [at 91.3 µM],
C=C(C)CS(=O)(=O)O,0.0098% [at 91.3 µM],
COc1ccc2c(c1)c(CC(=O)OCC(=O)O)c(C)n2C(=O)c1ccc(Cl)cc1,0.0291%,
O=C[C@H](O)[C@@H](O)[C@H](O)[C@H](O)CO,,inactive
CC(=O)OCC(=O)[C@@]1(O)CC[C@H]2[C@@H]3CCC4=CC(=O)CC[C@]4(C)[C@H]3C(=O)C[C@@]21C,-0.157%,
